The panel holds about 83,000 compounds, 20% with a hit somewhere; the sample as a whole holds those more often.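 Step 1: grow cells in 96-well plates. Step 2: add test compound at a single concentration. Step 3: incubate 48 h. Step 4: record percent growth.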 Values without a mark were called inactive. Activity calls are given as the source filed them. The calls were made as follows: active = growth percent below 10; inactive = the rest.
Key:
Assay in all cases: NCI-60 one-dose screen, 48 h (100 = growth as untreated, 0 = no growth, -100 = all killed)
[1] = tested on: DU-145 prostate; details: 10 µM unless noted
[2] = tested on: K-562 leukemia; details: 10 µM unless noted
[3] = tested on: MALME-3M melanoma; details: 10 µM unless noted
[4] = tested on: MDA-MB-231 breast; details: 10 µM unless noted
[5] = tested on: RXF 393 renal; details: 10 µM unless noted
[6] = tested on: SF-268 CNS; details: 10 µM unless noted
[7] = tested on: SF-295 CNS; details: 10 µM unless noted
[8] = tested on: SF-539 CNS; details: 10 µM unless noted
[9] = tested on: UACC-257 melanoma; details: 10 µM
[10] = tested on: M14 melanoma; details: 10 µM unless noted
[11] = tested on: HCT-15 colon; details: 10 µM unless noted
[12] = tested on: HT29 colon; details: 10 µM unless noted
[13] = tested on: SNB-75 CNS; details: 10 µM unless noted
[14] = tested on: SNB-19 CNS; details: 10 µM unless noted
[15] = tested on: U251 CNS; details: 10 µM unless noted
[16] = tested on: PC-3 prostate; details: 10 µM unless noted
[17] = tested on: SK-MEL-5 melanoma; details: 10 µM unless noted
[18] = tested on: UACC-62 melanoma; details: 10 µM unless noted
[19] = tested on: LOX IMVI melanoma; details: 10 µM unless noted
[20] = tested on: SK-MEL-28 melanoma; details: 10 µM unless noted

| SMILES | growth [1] | growth [2] [%] | growth [3] [%] | growth [4] | growth [5] | growth [6] [%] | growth [7] | growth [8] | growth [9] [%] | growth [10] | growth [11] [%] | growth [12] | growth [13] | growth [14] [%] | growth [15] | growth [16] [%] | growth [17] | growth [18] | growth [19] | growth [20] [%] |
| --- | --- | --- | --- | --- | --- | --- | --- | --- | --- | --- | --- | --- | --- | --- | --- | --- | --- | --- | --- | --- |
| COc1ccc(/C=C\c2cc(OC)c(OC)c(OC)c2)c(NS(=O)(=O)c2ccc(C(C)(C)C)cc2)c1O | -0.37% (active) | 13.2 | 108 | 8.45% (active) | 22.6% | 24.5 | 16.9% | 2.6% (active) | 65.7 | 14.9% | 15.5 | 33% | 31.9% | 46.1 | 24.3% | 34.5 | -19.2% (active) | 39.1% | 17% | 53.7 |
| COc1ccc(-n2c(C)cc(-c3ccccc3)c2C)cc1 | 73.9% | 15.6 | 36.9 | 6.48% (active) | 10.1% | 75.5 | 34.1% | 62% | 40.3 | 15.9% | 37.9 | 12.4% | 41.2% | 69.6 | 43.5% | 31.7 | -3.53% (active) | 52.2% | 42.1% | 58.1 |
| O=C(CNC1CCCCC1)Nc1ccc(-c2nc3ccccc3s2)cc1 | 89.3% | 49.5 | 105 | 46.2% | 68.5% | 78.4 | 85.9% | 87.5% | 105 | 89.4% | 62.9 | 62.3% | 67.3% | 91 | 65.1% | 79.7 | 90.8% | 96.2% | 73.9% | 95.2 |
| COc1ccc(/C=C/c2cc(N3CCOCC3)c3cc(F)c(F)cc3n2)cc1OC | 48.3% | 28.9 | 49.3 | 45.9% | 52.2% | 31.4 | 31.4% | 28.9% | 45.4 | 31.6% | 30 | 38.9% | 48% | 48.8 | 23.5% | 38.7 | 26.2% | 19.9% | 1.22% (active) | 51.4 |
| COc1ccc(-c2cn[nH]c2-c2cc(OC)c3c(c2)OCO3)cc1 | 12.4% | 10.1 | 30.9 | 11% | -31.3% (active) | 37.6 | -10.4% (active) | -28.7% (active) | 66.9 | 16% | 18.6 | 5.01% (active) | -12.9% (active) | 41.7 | 9.27% (active) | 11.1 | 32% | 15.8% | 22.8% | 39.4 |
| CCOC(=O)[C@H](CSSc1ncnc2cc[nH]c12)NC(=O)[C@@H](C)c1ccc2cc(OC)ccc2c1 | 33.4% | 13.5 | 56.2 | 28.2% | 57.9% | 33.1 | 16.7% | 11.4% | 28.2 | 6.45% (active) | 19.6 | 15.7% | 50.1% | 91.8 | 35.6% | 36.3 | 45% | 7.27% (active) | 10.3% | 69.2 |
| CCN(C(=O)c1cc2ccccc2[nH]1)[C@H]1CCC[C@@H](NCc2ccc(OC)cc2)C1 | 95.6% | 76.6 | 92.3 | 90.4% | 86% | 89.8 | 99.2% | 104% | 112 | 98.2% | 81 | 76.2% | 80.6% | 91.3 | 101% | 88.5 | 91.2% | 95.6% | 89% | 98.3 |
| CCC1CCc2nc3sc(C(=O)Nc4ccccc4C)c(N)c3cc2C1 (stereo not given) | 22.7% | 24.1 | 28.3 | 66.6% | 26.1% | 49.9 | 15.3% | 23.9% | 54.2 | 19.8% | 26.3 | 7.01% (active) | 25.9% | 54.1 | 42% | 26.8 | 26.6% | 33.2% | 35% | 49.5 |

Source: PubChem BioAssay (NCI)
